Measurements reported in PMC5540273 (PLoS ONE, 2017).
Where “and” joins values, the source holds several entries; their conditions need not be identical. Identical values can stand only once. Like-named read-outs stand apart in the source and are kept apart here.

Tests used:
[1] = tested on: RPS6KA5(Kin.Dom.2-C-terminal); conditions: concentration: 1 μM, replicates: in singlicate, n = 1
[2] = tested on: T1, RSK1(Kin.Dom.1-N-terminal); conditions: concentration: 1 μM, replicates: in singlicate, n = 1
T1 construct: gene RPS6KA1

[3] = tested on: T2, RSK1(Kin.Dom.2-C-terminal); conditions: concentration: 1 μM, replicates: in singlicate, n = 1
T2 construct: gene RPS6KA1

[4] = tested on: T3, RSK2(Kin.Dom.1-N-terminal); conditions: concentration: 1 μM, replicates: in singlicate; n = 1
T3 construct: gene RPS6KA3

[5] = tested on: T4, RSK2(Kin.Dom.2-C-terminal); conditions: concentration: 1 μM, replicates: in singlicate, n = 1
T4 construct: gene RPS6KA3

[6] = tested on: T5, RSK3(Kin.Dom.1-N-terminal); conditions: concentration: 1 μM, replicates: in singlicate, n = 1
T5 construct: gene RPS6KA2

[7] = tested on: T6, RSK3(Kin.Dom.2-C-terminal); conditions: concentration: 1 μM, replicates: in singlicate; n = 1
T6 construct: gene RPS6KA2

[8] = tested on: T7, RSK4(Kin.Dom.1-N-terminal); conditions: concentration: 1 μM, replicates: in singlicate, n = 1
T7 construct: gene RPS6KA6

[9] = tested on: T8, RSK4(Kin.Dom.2-C-terminal); conditions: concentration: 1 μM, replicates: in singlicate, n = 1
T8 construct: gene RPS6KA6

S6K1 = conditions: concentration: 1 μM, replicates: in singlicate; n = 1
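Also: KINOMEscan kinase panel screen.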

SMILES | %Inh [1] | %Inh [2] | %Inh [3] | %Inh [4] | %Inh [5] | %Inh [6] | %Inh [7] | %Inh [8] | %Inh [9] | %Inh (S6K1) | %Inh ([1]; 1 µM) | %Inh ([2]; 1 µM) | %Inh ([3]; 1 µM) | %Inh ([5]; 1 µM) | %Inh ([6]; 1 µM) | %Inh ([8]; 1 µM) | %Inh ([9]; 1 µM)
O=C(Nc1n[nH]c2nc(-c3ccco3)c(Br)cc12)c1ccc(CN2CCCC2)cc1.O=C(O)[C@H](O)[C@@H](O)C(=O)O [SB-742352] | 0% | 5% | 0% | 3% | 0% | 0% | 0% | 13% | 0% | 11% | – | – | – | – | – | – | –
Fc1ccc(Nc2nccc(-c3c(-c4ccc(Cl)cc4)nn4ncccc34)n2)cc1F [GW829058] | 18% | 27% | 10% | 31% | 42% | 6% | 0% | 30% | 0% | 4% | – | – | – | – | – | – | –
CS(=O)(=O)CCNCc1nc(-c2ccc3ncnc(Nc4ccc(OCc5cccc(F)c5)c(Cl)c4)c3c2)cs1.Cl [GW583340] | 9% | 22% | 10% | 0% | 0% | 0% | 11% | 0% | 25% | 6% | – | – | – | – | – | – | –
FC(F)(F)c1cc(Nc2nccc(-c3c(-c4ccc(Cl)cc4)nn4ncccc34)n2)ccc1Cl [GW829351] | 0% | 0% | 28% | 11% | 0% | 0% | 0% | 0% | 45% | 0% | – | – | – | – | – | – | –
CCC(CC)(CC)n1cnc2c(N)ncnc21 [SKF-97620] | 4% | 0% | 34% | 41% | 10% | 0% | 22% | 40% | 2% | 16% | – | – | – | – | – | – | –
COC(=O)c1cccc(NC(=O)NCCNc2ccnc(Nc3ccc(F)cc3)n2)c1 [GSK1379883] | 4% | 30% | 0% | 0% | 0% | 0% | 0% | 0% | 11% | 0% | – | – | – | – | – | – | –
COc1ccc(Nc2nccc(N3CCC(NC(=O)Nc4ccc5c(c4)OCO5)C3)n2)cc1 (stereo not drawn) [GSK1379745] | 0% | 0% | 8% | 10% | 0% | 17% | 19% | 0% | 41% | 0% | – | – | – | – | – | – | –
Cn1ccc2ncnc(Nc3ccc(Oc4cccc(Cl)c4)c(Cl)c3)c21 | 11% | 13% | 0% | 20% | 0% | 19% | 10% | 29% | 14% | 0% | – | – | – | – | – | – | –
COc1ccc(-c2nc3n(c2-c2ccncc2)CCC3)cc1 [SKF-104493] | – | – | – | 0% | – | – | 0% | – | – | 0% | 10% and 0% | 0% and 4% | 93.1% and 37% | 12% and 5% | 1% and 0% | 68% and 0% | 59% and 63%
Fc1ccc(-c2ncn(CCCNCc3ccccc3)c2-c2ccncc2)cc1 | 7% | 0% | 22% | 0% | 22% | 16% | 21% | 0% | 31% | 19% | – | – | – | – | – | – | –
Cc1cccc(-c2nc(Nc3ccc4[nH]nnc4c3)c3ccccc3n2)n1 [GW867587] | 0% | 0% | 16% | 12% | 0% | 0% | 12% | 0% | 0% | 0% | – | – | – | – | – | – | –
COc1ccc(NC(=O)Nc2ccc(C)c(-c3ccc(C(=O)Nc4ccncc4)cc3)c2)cc1 [GSK1398475] | 0% | 16% | 3% | 0% | 0% | 0% | 0% | 0% | 22% | 0% | – | – | – | – | – | – | –
N#Cc1ccc(Oc2ccc(Nc3ncnc4cc[nH]c34)cc2Cl)cc1 | 0% | 20% | 17% | 19% | 0% | 9% | 23% | 16% | 32% | 10% | – | – | – | – | – | – | –
O=C(Nc1ccccc1F)NC1CCN(c2ccnc(Nc3ccc(F)cc3)n2)C1 (stereo not drawn) [GSK1379722] | 19% | 8% | 0% | 14% | 28% | 13% | 0% | 0% | 0% | 11% | – | – | – | – | – | – | –
COc1cc2c(Nc3cccc(NC(=O)c4ccccc4)c3)ncnc2cc1OCCCN1CCOCC1 [GSK223810] | 0% | 2% | 0% | 18% | 20% | 13% | 11% | 20% | 14% | 0% | – | – | – | – | – | – | –
CSc1ccc(NC2=C(c3ccccc3Cl)C(=O)NC2=O)cc1 [SB-342411] | 1% | 6% | 15% | 0% | 0% | 1% | 0% | 0% | 0% | 1% | – | – | – | – | – | – | –
CC(=O)Nc1n[nH]c2ncc(-c3ccccc3)cc12 [SB-548492] | 0% | 1% | 100% | 20% | 0% | 41% | 0% | 36% | 12% | 50% | – | – | – | – | – | – | –

SMILES | %Inh [1] | %Inh [2] | %Inh [3] | %Inh [4] | %Inh [5] | %Inh [6] | %Inh [7] | %Inh [8] | %Inh [9] | %Inh (S6K1) | %Inh ([1]; 1 µM) | %Inh ([2]; 1 µM) | %Inh ([3]; 1 µM) | %Inh ([5]; 1 µM) | %Inh ([6]; 1 µM) | %Inh ([8]; 1 µM) | %Inh ([9]; 1 µM)
CCCc1ccc(S(=O)(=O)NC2CCN(c3ccnc(Nc4ccc(OC)cc4)n3)C2)cc1 (stereo not drawn) [GSK1379737] | 7% | 0% | 0% | 2% | 13% | 0% | 0% | 0% | 0% | 16% | – | – | – | – | – | – | –
NC(=O)c1sc(-n2cnc3ccccc32)cc1OCc1ccccc1F [GSK1024306] | 0% | 0% | 32% | 9% | 31% | 0% | 0% | 0% | 82% | 0% | – | – | – | – | – | – | –
C[C@H]1CC[C@@H](C(=O)Nc2ccccc2)CN1c1cc(-c2ccc3c(N)n[nH]c3c2)nc(N)n1 [GSK2283293] | 0% | 18% | 8% | 0% | 21% | 0% | 9% | 0% | 23% | 0% | – | – | – | – | – | – | –
Cl.Cn1ccc(-c2cccc(Nc3ccnc4cc(-c5nccs5)ccc34)c2)n1 [GW525701] | 39% | 0% | 0% | 8% | 21% | 2% | 13% | 0% | 7% | 0% | – | – | – | – | – | – | –
CCn1c(-c2ccncc2)nc2cnccc21 [SB-735216] | 0% | 19% | 16% | 19% | 34% | 8% | 40% | 14% | 39% | 32% | – | – | – | – | – | – | –
Nc1nc(-c2ccccn2)c(-c2ccnc3ccccc23)s1 [GW548057] | 33% | 5% | 39% | 0% | 9% | 0% | 1% | 0% | 76% | 0% | – | – | – | – | – | – | –
Cl.c1ccc(Cn2ccc3cc(Nc4ncnc5ccccc45)ccc32)cc1 [GW275568] | 39% | 41% | 23% | 0% | 34% | 2% | 4% | 0% | 26% | 0% | – | – | – | – | – | – | –
FC(F)(F)c1ccc(-c2nn3ncccc3c2-c2ccnc(Nc3cccc(C(F)(F)F)c3)n2)cc1 [GW828205] | 3% | 12% | 0% | 0% | 6% | 0% | 0% | 0% | 3% | 0% | – | – | – | – | – | – | –
Oc1ccc2ncnc(Nc3ccc(OCc4ccccc4)cc3)c2c1 [GI262866] | 0% | 0% | 0% | 0% | 0% | 5% | 0% | 0% | 0% | 0% | – | – | – | – | – | – | –
O=C(c1ccc(-c2cc(-c3c[nH]nc3-c3ccccn3)ccn2)cc1)N1CCCC1 [GW792479] | 11% | 4% | 0% | 14% | 39% | 0% | 12% | 0% | 19% | 7% | – | – | – | – | – | – | –
COc1ccc(Nc2nccc(N3CCC(NC(=O)c4cccc(NC(C)=O)c4)C3)n2)cc1 (stereo not drawn) [GSK1379732] | 20% | 0% | 0% | 0% | 16% | 23% | 6% | 0% | 27% | 0% | – | – | – | – | – | – | –
C[C@@H]1CCN(C(=O)CO)C[C@@H]1N(C)c1ncnc2[nH]ccc12 | 13% | 0% | 4% | 0% | 0% | 0% | 23% | 0% | 30% | 1% | – | – | – | – | – | – | –
Cc1ccc(O)cc1Nc1cc(C(F)(F)F)nc2ccc(-c3ccncc3)cc12 [GW630823] | 9% | 0% | 0% | 0% | 0% | 0% | 5% | 4% | 14% | 0% | – | – | – | – | – | – | –
CSc1nn2c(=O)cc(N3CCOCC3)nc2n1Cc1cccc(Cl)c1Cl [GSK2347225] | 8% | 18% | 15% | 0% | 0% | 10% | 0% | 0% | 9% | 0% | – | – | – | – | – | – | –
CN1CCC(n2cnc(-c3ccc(F)cc3)c2-c2ccnc(NC3CCNCC3)n2)CC1 [SB-229482] | 0% | 17% | 23% | 9% | 43% | 18% | 30% | 0% | 51% | 25% | – | – | – | – | – | – | –
O=C(NCCCN1CCCC1=O)c1cnc(NCc2cc(Cl)ccc2Cl)nc1NC1CCNCC1 | 0% | 100% | 5% | 0% | 0% | 39% | 8% | 0% | 17% | 26% | – | – | – | – | – | – | –
